Data on 67 sequences can be found in the supplement of paper PMC11417369.

± gives the standard deviation of the averaged measurements. The full ranking holds about 25,000 sequences; the median of “ln(normalized median fluorescence intensity)” is about 8.9, and the highest 2% start at about 10. Many of the other results were omitted from the sample, so the highest values are more common in it than they were.

For this assay, the system named is PfAP2-LT AP2 domain (GST-tagged). Put plainly: gcPBM binding intensity (ln(normalized median fluorescence intensity)); higher = stronger DNA binding. The procedure, abridged:
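After 1 h on an Agilent 4 × 180k array of primer-extended double-stranded 36-bp intergenic genomic probes and negative controls, bound GST-tagged P. falciparum DNA-binding domains were detected with Alexa488 anti-GST antibody and scanned at 488 nm. The domains had been expressed in E. coli, and binding took place in 1× PBS with 1% milk, 0.2 mg/ml BSA, 0.5% salmon testes DNA and 0.03% Triton X-100. Binding intensity is the highest Masliner-normalised natural-log median intensity across replicate spots of either probe orientation.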
Take “TTAATATGAAAACTCTGTACCCAACCTTCTTATGGA [XGTACX_site2126]”: the “gcPBM binding intensity (ln)” value stood at 8.62 ± 0.28. As for “GTATGTATGTATGTATGTACGTATGTATGTATATAT [XGTACX_site3369]”, the figure is 9.2 ± 0.36. For “AAAAAAAAAAAAAAAACACACACATATATATATATA [CACACA_site8571]” the value was 9.72 ± 0.29.

Consider “TTCTTTTTAAATTACACACACATATATATATGTATA [CACACA_site3515]”, for which the “gcPBM binding intensity (ln)” value turned out to be 9.32 ± 0.41. For “TTTAAAACCTTACATACACACAAATATGTAAATATA [CACACA_site6464]”, the “gcPBM binding intensity (ln)” value came out at 8.75 ± 0.42. For “CAAGCACACGGACACACACACACACGCGCACGCACA [CACACA_site6307]” the value was 10.3 ± 0.28; for “GTGCTAAAAGTATATGCACACACATATATATGCACA [CACACA_site8472]”, 9.42 ± 0.31.

With “AACAAAAAAACAAACACACACACACGCATATTTATA [CACACA_site7680]”, the “gcPBM binding intensity (ln)” value was 10.2 ± 0.29. On to “GTTACATACAGATACACACACATATATATATATATA [CACACA_site4652]”, for which the “gcPBM binding intensity (ln)” value worked out at 10.2 ± 0.4. With “CAAAAGAAGGTAAACACACACACACCCATACAAAAA [CACACA_site3765]”, the “gcPBM binding intensity (ln)” value was 10.1 ± 0.43.

“CAAAAAAAATTATACACACACACACCCATATATATA [CACACA_site1044]”: the “gcPBM binding intensity (ln)” value was found to be 10.04 ± 0.099. Turning to “GTATAATAGAAACACACACACACACCCAAAAAAAAA [CACACA_site2010]”, the “gcPBM binding intensity (ln)” value turned out to be 10.3 ± 0.39. “TCTAACATATAATATTCACACACATATATATATTAT [CACACA_site8236]”: the “gcPBM binding intensity (ln)” value amounted to 9.21 ± 0.43. “AACATATACACGAACACACACACATATATATATATA [CACACA_site502]”: the “gcPBM binding intensity (ln)” value came to 10.3 ± 0.26.

For the sequence “TTTTTTTTTTTTTTTTGTACACATAATATGAATAAT [XGTACX_site2661]”, the “gcPBM binding intensity (ln)” value was determined as 8.57 ± 0.32. On to “TTCAAAATAAAAAATTCACACACATATATATATATA [CACACA_site8653]”, for which the “gcPBM binding intensity (ln)” value worked out at 9.44 ± 0.17. For the sequence “AGATATAAGAAAAGCACACACACACCCAAAAAAAAA [CACACA_site2826]”, the “gcPBM binding intensity (ln)” value is 10.2 ± 0.18. For “TTATATTATGGACACACACACAAAAAAAAAAAAAAA [CACACA_site7744]” the value was 9.32 ± 0.51. Turning to “ATGCAATTATATAGTAGTACAAATTTATAAATATAC [XGTACX_site4869]”, the “gcPBM binding intensity (ln)” value is 8.94 ± 0.37. Take “GTGGAACGTATATTTTCACACACTCTCAAAAGTACA [CACACA_site8722]”: the “gcPBM binding intensity (ln)” value stood at 8.93 ± 0.47. As for “GAACAAACAAAGAAAGAACACACATACACAATATAC [CACACA_site8918]”, the figure is 9.6 ± 0.38. As for “TAACATATTAATAACATATTTATAATATATTAATAA [TGCATGCA_negctrl_site243]”, the figure is 8.34 ± 0.43. For the sequence “GAACCTTTAAAATACACACCCAAATCCTTTGAAATA [CACACA_site3630]”, the “gcPBM binding intensity (ln)” value was 8.88 ± 0.42. As for “CTAAATATATAAAAAAGTACAAAATAAATAATAATT [XGTACX_site2442]”, the figure is 8.79 ± 0.46; as for “AAAAATTTTAATTAGGAACACACATATATATATATA [CACACA_site9016]”, 9.48 ± 0.42; as for “ACATGAAGATATTTTTGTCCGTACAAATTCATATGA [XGTACX_site1837]”, 8.66 ± 0.23. Take “ATCAAGCACGAACACACACACACACGCACGCCCACA [CACACA_site6308]”: the “gcPBM binding intensity (ln)” value is 10.3 ± 0.3. For “AGTGAATATTACGAAACACACAAAAAAATACATTTC [CACACA_site511]” the value was 9.09 ± 0.38; for “TGAATAAATCAAAGCACACATACACCCACATATATA [CACACA_site286]”, 9.47 ± 0.24; for “TATATATATATATTATGTACTCATTTATTATCTTTT [XGTACX_site8051]”, 9.04 ± 0.43.

In the case of “ATACAAAAGGGGAATACACACACATATATATATATA [CACACA_site8694]”, the “gcPBM binding intensity (ln)” value came to 10.12 ± 0.021. Consider “GTATATATATACCATTGTACTTTCGTAAAAATATTT [XGTACX_site4846]”, for which the “gcPBM binding intensity (ln)” value stood at 8.8 ± 0.4.

“CCCTCCCCATGTTTAGTGCAAAAATATTTGAAATTG [GTGCAC_site9873]”: the “gcPBM binding intensity (ln)” value is 10.1 ± 0.057. “GGAAAAAAATATAAAAGTACTTTTTATTTATTTTAT [XGTACX_site7418]”: the “gcPBM binding intensity (ln)” value was 8.4 ± 0.51. As for “TCTTTTTAACAAAAAAAAAAAAAAAAAAAAAAATTA [CACACA_negctrl_site1637]”, the figure is 7.96 ± 0.43; as for “ATTCAAAAGATGTATACACACATGTGGATAATATAA [CACACA_site2443]”, 9.21 ± 0.48; as for “AAAAAATAAATAAATAGTACTTTAAAAGAAAAAAAA [XGTACX_site5051]”, 8.55 ± 0.51. Consider “AAAATAAAATAAAACACAAAAAAATAAAACAAAATA [CACACA_negctrl_site16]”, for which the “gcPBM binding intensity (ln)” value worked out at 8.87 ± 0.49.

On to “AAGTAAAAAAATAGCACACACACAAAAACACAGACA [CACACA_site4839]”, for which the “gcPBM binding intensity (ln)” value came to 10.1. With “AGGCACACAAACATATGTACACATATATATATATAT [XGTACX_site4723]”, the “gcPBM binding intensity (ln)” value stood at 10.21 ± 0.078. As for “ATATATATATAAATATAAATATATATATATATATAT [CACACA_negctrl_site1685]”, the figure is 9.02 ± 0.23. Take “AAGCAAACATATTAATGTACACACACCCACACACAA [XGTACX_site5806]”: the “gcPBM binding intensity (ln)” value stood at 9.95 ± 0.46.

Turning to “TAACAAAAAGCACTTAGTACATATATATATATATAT [XGTACX_site1099]”, the “gcPBM binding intensity (ln)” value is 9.88 ± 0.44. As to “GTTAATTATTAAATTTGTACTCATATATATTATATA [XGTACX_site6862]”, the “gcPBM binding intensity (ln)” value was 8.71 ± 0.53. Take “CAATTAAACAATTAAACATGCAAAATGATATAATAA [TGCATGCA_site240]”: the “gcPBM binding intensity (ln)” value is 8.87 ± 0.49. In the case of “ATATACAATACAAAAACACACACAAAAAAAGAAAAG [CACACA_site8668]”, the “gcPBM binding intensity (ln)” value was 9.59 ± 0.4. Take “TACCTATACAGACACACACACACACGCCCACAAAAA [CACACA_site6375]”: the “gcPBM binding intensity (ln)” value was 10.2 ± 0.37.

On to “TATACTCAGAAACACACACACACACCCAAAAAAAAA [CACACA_site4434]”, for which the “gcPBM binding intensity (ln)” value stood at 10.1 ± 0.35. As for “AAATAATCATAAAATAAACACACATATATAAATATA [CACACA_site7981]”, the figure is 8.89 ± 0.42. In the case of “ATAATTTTATATAAATGTACATACATTTTTATTATA [XGTACX_site7368]”, the “gcPBM binding intensity (ln)” value came out at 8.61 ± 0.4. As for “ATAATATAATAATACACACTCATTATATATATAAAG [CACACA_site3956]”, the figure is 8.82 ± 0.43; as for “AATAGGATATGGTACATTTTTTGTATACTTTTTGTT [CACACA_negctrl_site1804]”, 8.91 ± 0.47.

For “ATATATATATATATATGTACATATATTCGATTATTA [XGTACX_site557]”, the “gcPBM binding intensity (ln)” value came to 9.695 ± 0.035. Consider “AATTGTTCGATATATGCACACAGTTTTGTTATTTTT [CACACA_site1615]”, for which the “gcPBM binding intensity (ln)” value was 9.25 ± 0.34.

Consider “TTTTTTTTTTTTTGTGCATGTAGATTTATTGTTATA [TGCATGCA_site582]”, for which the “gcPBM binding intensity (ln)” value came out at 8.79 ± 0.39. As for “AAAAAATAAAACATATATAATATATAATATATATAT [GTGCAC_negctrl_site447]”, the figure is 8.69 ± 0.4. “GGAACAAATAATATCACACATATATATATATATATA [CACACA_site5670]”: the “gcPBM binding intensity (ln)” value turned out to be 10.2 ± 0.41. As for “GTTCATAAATTAAACACACACACACCGCTGGATACC [CACACA_site5779]”, the “gcPBM binding intensity (ln)” value is 9.77 ± 0.16.

For “ATGCAAATGTGCATCACACACACTAATGGGTATGTA [CACACA_site2893]”, the “gcPBM binding intensity (ln)” value was found to be 9.41 ± 0.31. As for “AAAAAAAAAAAACACACACACAAAAAAAAATATATA [CACACA_site1105]”, the figure is 9.85 ± 0.54; as for “TAGTATAATATGAACACACACACACCCACAAAAAAA [CACACA_site2009]”, 10 ± 0.29. As for “TATTATTATTTTTTATGTACTAACGACAAAAATATT [XGTACX_site252]”, the figure is 8.48 ± 0.4; as for “GTAAGAAACAGACACACACACATATATATATATATA [CACACA_site794]”, 10.21 ± 0.064; as for “AAAAAAATTTGGCATACACACACACCCCCACCCACA [CACACA_site8094]”, 10.41 ± 0.05. With “TACACAAGAAAATTCACACACACACCGATATATATA [CACACA_site6008]”, the “gcPBM binding intensity (ln)” value came to 9.87 ± 0.16. As for “TTATTATTTTATAACACACACATATATATTATATCT [CACACA_site1434]”, the figure is 9.11 ± 0.35; as for “AAACTTGACGAACACACACACACATATATAAAAAAA [CACACA_site6494]”, 10.1 ± 0.4.
